# Shown are actives, neighbours in structure and some others; about 9.2% of the full set was active somewhere.
# FLuc modulator: inhibits or activates purified firefly luciferase, miR-21 counter-screen. P08659. purified FLuc, Km substrates, luminescence inhibition. Potency, µM (series often up to 57.5 µM), without a hit: at the highest dose activity change, negative = inhibition, hits mostly inhibitors. 360,000 tested, 6.9% active. AID 588342;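 also: plate controls were vehicle for no effect and reference inhibitor for full effect; nearly all actives have a fitted effect of over 55% in size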
# Target sequence (P08659 whole entry, looked up): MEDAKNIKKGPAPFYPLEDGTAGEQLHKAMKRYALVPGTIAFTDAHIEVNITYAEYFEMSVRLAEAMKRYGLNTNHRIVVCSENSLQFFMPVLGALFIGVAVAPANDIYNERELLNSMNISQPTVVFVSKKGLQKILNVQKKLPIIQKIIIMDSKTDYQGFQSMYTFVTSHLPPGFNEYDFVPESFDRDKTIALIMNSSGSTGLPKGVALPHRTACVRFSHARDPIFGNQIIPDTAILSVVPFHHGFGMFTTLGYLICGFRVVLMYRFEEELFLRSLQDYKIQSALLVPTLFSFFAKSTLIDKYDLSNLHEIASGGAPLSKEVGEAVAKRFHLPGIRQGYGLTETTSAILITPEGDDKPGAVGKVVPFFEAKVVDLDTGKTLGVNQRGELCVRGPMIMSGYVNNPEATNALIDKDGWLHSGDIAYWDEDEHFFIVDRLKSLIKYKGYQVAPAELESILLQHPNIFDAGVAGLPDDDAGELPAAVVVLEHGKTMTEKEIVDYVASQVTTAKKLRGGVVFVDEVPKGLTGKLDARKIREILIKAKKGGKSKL
#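 Purified P. pyralis luciferase, 10 nM final, with Km-level 10 uM D-luciferin and 10 uM ATP in 50 mM Tris acetate pH 7.5, 10 mM Mg acetate, 0.01% Tween-20, 0.05% BSA; 6-point qHTS titration about 60 µM downward; luminescence read.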
# SMN2 splice enh: enhancers of SMN2 splice variant expression; HEK293 SMN2-luciferase splicing reporter, luminescence, 30-36 h; Potency, µM (top dose mostly 46.1 µM), for inactives: top-dose activity change, positive = activation, actives largely listed as activators; 210,000 tested, 2.8% active; AID 1458; also: % of control where 0% means no effect; nearly all actives have a fitted effect of over 55% in size
#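 HEK293 cells carry an SMN2 […]–luciferase reporter in which exon 7 inclusion puts luciferase in frame. Cells were plated 10-12 h before compound addition, then incubated 30-36 h at 37C. ONE-Glo luminescence was read; sodium butyrate at 4.5 mM final served as control.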
# NPC1 promoter act: activates the NPC1 promoter; Potency, µM (series often up to 9.22 µM), for inactives: at the highest dose activation, most hits filed as activators; 320,000 tested, 2.4% active; Huh7 NPC1 promoter luciferase reporter, 24 h; also: % of control where 0% means no effect; nearly all actives have a fitted effect of over 60% in size
#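 Huh7 cells stably carrying NPC1 promoter–luciferase, plated in Opti-MEM with 10% FBS for 2 h, were exposed to compound in DMSO for 24 h at 37 °C; luciferase reagent was added for 10 min and luminescence read.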
# ELG1 genotoxic: induces genotoxicity in HEK293T cells with luciferase-tagged ELG1. Potency, µM (top dose mostly 46 µM), for the others: at the highest dose activity change, positive = activation, usual class: activators. HEK293T ELG1-luciferase reporter, luminescence, 16 h. 330,000 tested, 1.3% active; also: % of control where 0% means no effect; nearly all actives have a fitted effect of over 60% in size
#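 HEK293T cells expressing luciferase-tagged ELG1 were exposed to compound or DMSO vehicle for 16 hr at 37 °C and 5% CO2. Luciferase activity was then measured with ONE-Glo after 30 min at room temperature.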
# ELG1 repair inh: ELG1-dependent DNA repair inhibition; 330,000 tested, 2.3% active; HEK293T ELG1-luciferase reporter, luminescence, 16 h; DNA damage induced by 5-fluorouridine; Potency, µM (series often up to 46.1 µM), for the others: at the highest dose activity change, negative = inhibition, hits mostly inhibitors; also: % is scaled to controls: 0 for no effect and ±100 for the full control effect; nearly all actives have a fitted effect of over 55% in size
#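 Luminescence from the luciferase reporter, measured 30 min after ONE-Glo reagent at room temperature, was the read-out. Beforehand, 2,000 cells per well were exposed for 16 hr at 37 °C to 5-fluorouridine together with compound or vehicle.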
# Rab9 prom act: activators of Rab9 promoter; Huh7 Rab9 promoter-luciferase reporter, luminescence, 24 h; Potency, µM (doses to about 9.22 µM), without a hit: at the top dose activation, negative = inhibition, hits mostly activators; 320,000 tested, 2.8% active; also: % of control where 0% means no effect; nearly all actives have a fitted effect of over 60% in size
#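 Huh7 cells stably carrying Rab9 promoter–luciferase reporter, plated 1500 cells/well, compound added after 2 h and incubated 24 h at 37 °C; luciferase luminescence then read after 10 min with detection reagent.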
# Numbers without * were called inactive; ? = inconclusive; nt = no result given; [ ] = another dose, or the depositor's remark. Calls follow the shape of the dose curve; as a rule, active = well fitted curve in the direction sought with a large enough effect; inconclusive = small, poorly fitted or top-dose-only effect, or another doubt; inactive = no such curve, though single readings can be large; an effect the other way counts as inactive or inconclusive. Potency is read from the fitted curve at half-maximal effect.
SMILES,FLuc modulator,SMN2 splice enh,NPC1 promoter act,ELG1 genotoxic,ELG1 repair inh,Rab9 prom act
Cc1cc(-c2nnc(-c3cc4ccccc4oc3=O)o2)c(C)n1-c1ccccc1,6.7µM*,-6%,24%,?,?,21%
CCCC[n+]1c(-c2ccc(Cl)cc2Cl)csc1Nc1ccccc1,?,-5%[1.84 µM],12%,-1%,-9%,19%
c1ccc(-c2nnsc2-c2nc3ccccc3[nH]2)cc1,5%,-20%,-3%,-4%,4%,-2%
CCOC(=O)Nc1oc2ccccc2c(=O)c1CN1CCOCC1,-1%,-15%,-4%,-2%,10µM*,19%
Clc1ccc(-c2csc(Nc3cccnc3)n2)cc1,-20%,nt,?,6%,19%,27%
COc1ccc(NC(=O)Nc2cccs2)cc1OC,21µM*,-7%,18%,?,?,20%
CC(C)c1ccc(-c2noc(SCC(=O)N3CCN(c4ccc(F)cc4)CC3)n2)cc1,-14%,nt,nt,nt,nt,nt
CSc1nc2nc3c(cc2c(=O)n1-c1cccc(C)c1)COC(C)(C)C3,-5%,nt,-1%,-9%,21µM*,-4%
COc1ccccc1NC(=O)Nc1ccc(CC#N)cc1,21µM*,nt,?,?,?,?
CCOC(=O)C(/C=C(\C#N)C(=O)OCC)=C(/N)N1CCN(c2ccccc2)CC1,4%,1%,-1%,2%,4%,-1%
COc1cc(-c2nc(-c3ccccn3)no2)cc(OC)c1OC,?,17%,?,?,?,28%
O=C(NCc1cccnc1)c1ccc(COc2ccc3c(c2)CCC3)o1,?,-52%,4%,-8%,?,-1%
Cc1ccc2c(C)c(C(=O)Nc3cccnc3)oc2c1,6.7µM*,-18%,24%,?,?,?
Cc1ccccc1C(=O)Nc1ccc(N2CCN(C(=O)c3ccco3)CC2)cc1,1%,nt,-1%,-5%,-19%,2%
O=C(O)c1ccc(N=Cc2c(O)ccc3ccccc23)cc1,30µM*,nt,2%,1%,1%,3%
O=C1/C(=C/c2ccc(O)cc2)CCc2ccc([N+](=O)[O-])cc21,-20%,8%,-6%,0%,?,-1%
COc1cccc(Oc2nnnn2-c2ccccc2)c1,17µM*,nt,?,?,?,4µM*
Cc1ccc(N/N=C2\CCS(=O)(=O)c3sccc32)cc1,17µM*,-2%,5%,10%,0%,-1%
CCOC(=O)c1ccc(NC(=O)CC2C(=O)N(c3ccc(F)cc3)C(=O)N2Cc2ccc3c(c2)OCO3)cc1 (stereo unspecified),-5%,-51%,nt,nt,nt,nt
COc1ccc(CN2CCC(=O)N([C@H](CO)CC(C)C)CC2)cc1OC,1%,nt,-4%,-2%,17%,2%
O=C(COC(=O)COc1ccc(Cl)cc1Br)NC1CC1,nt,nt,nt,-3%,?,nt
Cc1ccc(C2=NNC(C(O)C(O)C(O)CO)S2)cc1 (stereo unspecified),15µM*,-16%,18%,?,?,24%
c1ccc(-c2ccc3c(c2)NCCN3)cc1,13µM*,nt,?,11%,24%,-1%[1.84 µM]
Clc1ccc(CNc2ccccn2)cc1,?,nt,8%,11%,?,29%
CN(Cc1nc2ccccc2c(=O)[nH]1)C(=O)c1cc2c(s1)CCCCC2,nt,nt,nt,4%,-14%,nt
SMILES,FLuc modulator,SMN2 splice enh,NPC1 promoter act,ELG1 genotoxic,ELG1 repair inh,Rab9 prom act
O=C(N/N=C/c1ccccc1)c1ccc(-c2ccccc2)cc1,-17%,nt,15%,5%,14%,?
CSc1ccc(C2N=C(c3ccccc3)NO2)cc1 (stereo unspecified),8.5µM*,nt,1.3µM*,?,?,1.8µM*
N#C/C(=N\Nc1cccc(F)c1)C(=N)N1CCCCCC1,2.4µM*,13µM*,0.5µM*,?,?,0.56µM*
O=C(COC(=O)c1ccc(S(=O)(=O)N2CCCC2)cc1)Nc1cccc(Cl)c1,nt,nt,-11%,-2%,0%,-2%
COCCNC(=O)c1cc(-c2cccc(OC)c2)on1,12µM*,11µM*,3.5µM*,?,?,3.2µM*
O=C(c1cc(COc2ccc(F)cc2Cl)on1)N(CCO)Cc1cccs1,?,nt,1%,4%,25%,0%
CC(=O)c1ccc(N2CCN(C(=O)CCS(=O)(=O)c3ccc4c(c3)oc(=O)n4C)CC2)cc1,-3%,nt,nt,nt,nt,nt
O=c1/c(=C\c2ccc(F)cc2)sc2n1CCCN=2,13µM*,?,?,?,?,?
Cc1cc(C(=O)CSc2n[nH]c(N)n2)c(C)n1-c1cccc(F)c1,24µM*,?,28%,?,?,?
CN(C)C1(CNC(=O)c2cccc(S(=O)(=O)Nc3ccc(Br)cc3)c2)CCCCC1,1%,nt,-1%,-1%,10%,-1%
O=C(Nc1ccc(NC(=O)C2CC2)cn1)c1ccccc1,2.7µM*,nt,0.32µM*,?,?,0.35µM*
Cc1cc(C)c(-n2nnnc2SCC(=O)c2cccs2)c(C)c1,1%,nt,-2%,-4%,?,0%
N#C/C(=N\Nc1cccc([N+](=O)[O-])c1)C(=O)c1ccc(Br)cc1,?,-50%,-32%,-11%,1.8µM*,-58%
CCOC(=O)/C(=N\Nc1ncnc2ccccc12)c1ccc(OC)cc1,5.4µM*,nt,3.5µM*,?,?,3.2µM*
CCc1cc2c(=O)c(-c3nc4ccccc4[nH]3)coc2c(CN2CCCCC2C)c1O (stereo unspecified),-1%,nt,-1%,-8%,21µM*,-2%
COc1ccc(CNC(=O)Cn2c(=O)oc3cc(S(=O)(=O)NCc4ccccc4)ccc32)cc1,0%,nt,nt,nt,nt,nt
COC(CNC(=O)c1ccc(CS(=O)(=O)c2ccc(Br)cc2)o1)OC,0%,nt,0%,7%,12%,-4%
Cc1ccc(C2=Nc3ccc(Br)cc3C(c3ccncc3)=NN2)cc1,27µM*,-99%,-3%,3%,?,27%
COc1ccc(/C=N/NC(=O)c2cc(-c3ccccc3OC)nc3ccccc23)cc1COC(C)=O,0%,-2%,0%,-2%,?,-3%
O=C(CSCc1ccccc1)N1CCN(c2ccccc2)CC1,24µM*,13µM*,?,?,?,?
COc1ccc(OC)c(CNC(=O)c2ccc(NC(=O)c3nsc4ccccc34)cc2)c1,6.7µM*,nt,nt,nt,nt,nt

# Bioassay records deposited in PubChem BioAssay by National Center for Advancing Translational Sciences (NCATS).
